The values below come from PubChem BioAssay (Tox21).

A short description of assay [1]: Nuclear factor erythroid 2-related factor 2/antioxidant responsive element (Nrf2/ARE) small molecule agonists: qHTS cell viability counter screen in human keratinocytes (AID 1919968; active means well fitted curve in the direction sought with a large enough effect in the repeat runs; an effect the other way counts as inactive or inconclusive; further: nearly all actives have a fitted effect of over 55% in size). An outline of the steps: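 After a 5 h attachment period, ARE-reporter keratinocytes were dosed with compounds in DMSO and then cultured 23 h at 37 C. Cell viability came from CellTiter-Fluor signal read after a further 1 h.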

Assay [2] concerns the target Gonadotropin-releasing hormone receptor (Homo sapiens) (UniProt P30968). The assay is described as follows: Human gonadotropin-releasing hormone receptor (GnRHR) small molecule agonists, calcium flux assay in GnRHR-HEK293 cells (AID 1920063). Further: nearly all actives have a fitted effect of over 35% in size. The essentials: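 We seeded human GnRHR-expressing HEK293 cells for 18 hours, loaded them with calcium dye for an hour at 37 C, added test compounds, and recorded fluorescence intensity kinetically for three minutes.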

The target of assay [3] is KiSS-1 receptor (Homo sapiens) (UniProt Q969F8). Put plainly: Human kisspeptin (KISS1R) small molecule agonists, calcium flux assay in KISS1R-HEK293 cells (AID 1920064; active means well fitted curve in the direction sought with a large enough effect in the repeat runs; an effect the other way counts as inactive or inconclusive). An outline of the steps:
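Kinetic calcium assay, 1 s sampling over 3 min at Ex/Em 480/540, in HEK293 cells engineered with human KISS1R; compounds delivered in DMSO after 1 h dye loading.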

Assay [4] in a line: G protein-coupled receptor (GPCR) small molecule agonists, calcium flux assay: HEK293 wild type cell line counter screen (AID 1920065). The essentials:
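Calcium-sensitive dye, loaded 1 h at 37 C into cells cultured 18 h, reports compound-evoked calcium release as fluorescence (Ex/Em 480/540), measured over 3 min. Agonist mode; 15-point titrations, triplicate.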

Assay [5] is described as follows: p53 small molecule agonists, cell-based qHTS assay with rat liver microsomes (AID 1963578). An outline of the steps:
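p53RE-bla cells, 4,000/well, pre-incubated 5 h, then given compounds plus rat liver microsomes (0.5 mg/mL final) and NADPH (0.5 mg/mL final). Incubation 16 h at 37 C; beta-lactamase reporter read by LiveBLAzer fluorescence after 2 h at room temperature.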

The nature of assay [6]: p53 small molecule agonists, cell-based qHTS assay with human liver microsomes: qHTS cell viability counter screen (AID 1963579). Further: nearly all actives have a fitted effect of over 45% in size. An outline of the steps:
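p53RE-bla cells, 4,000/well, dosed 5 hours after plating, with human liver microsomes (0.5 mg/mL final) plus NADPH (0.5 mg/mL final), 16 hours at 37 C. Viability read as CellTiter-Glo luminescence after 30 min at room temperature.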

Assay [7] has as its target 5-hydroxytryptamine receptor 2A (Homo sapiens) (UniProt P28223). The assay is described as follows: 5-hydroxytryptamine receptor 2A (HTR2A) small molecule agonists, cell-based qHTS assay (AID 1963587). Further: nearly all actives have a fitted effect of over 30% in size. The essentials:
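CHO cells stably expressing human HTR2A, plated 18 h, loaded with calcium dye 1 h at 37 C. Agonist mode: compounds added and intracellular calcium fluorescence recorded kinetically for 2 min at 1 sec intervals.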

Assay [8] has as its target Muscarinic acetylcholine receptor M1 (Homo sapiens) (UniProt P11229). Put plainly: Cholinergic receptor muscarinic 1 (CHRM1) small molecule antagonists, cell-based qHTS assay (AID 1963588). Further: nearly all actives have a fitted effect of over 40% in size. Further: potency means the concentration at half of the fitted maximal effect. An outline of the steps: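 CHRM1-CHO calcium-flux assay, antagonist mode. Cells were seeded 18 h, dye-loaded 1 h at 37 C and given compound for 5 min at RT, then acetylcholine was added at 50nM. FDSS fluorescence was read 3 min; 15 concentrations, three runs.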

Assay [9] has the same target. Put plainly: Cholinergic receptor muscarinic 1 (CHRM1) small molecule agonists, cell-based qHTS assay (AID 1963589). Further: nearly all actives have a fitted effect of over 35% in size. An outline of the steps: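 Measures agonist-induced intracellular calcium rise. Stable human CHRM1 CHO line, 1 h dye load at 37 C, compounds from DMSO, kinetic fluorescence read.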
The nature of assay [10]: p53 small molecule agonists, cell-based qHTS assay with human liver microsomes (AID 1963577). An outline of the steps:
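p53RE-bla cells, 4,000/well, compound added after 5 h, with human liver microsomes 0.5 mg/mL and NADPH 0.5 mg/mL final; 16 h at 37 C, then LiveBLAzer 2 h RT, fluorescence.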

Assay [11] can be described thus: p53 small molecule agonists, cell-based qHTS assay with rat liver microsomes: qHTS cell viability counter screen (AID 1963580). Further: nearly all actives have a fitted effect of over 45% in size. An outline of the steps:
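p53RE-bla HCT-116 cells were exposed 16 h at 37 C to compounds with rat liver microsomes (0.5 mg/mL) and NADPH (0.5 mg/mL). Viability was measured in the same wells as ATP content by CellTiter-Glo luminescence.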

Assay [12] can be described thus: p53 small molecule agonists, cell-based qHTS assay: qHTS cell viability counter screen (AID 1963581). Further: nearly all actives have a fitted effect of over 45% in size. An outline of the steps:
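Following 5 h attachment, HCT-116 p53RE-bla cells took up compound for 16 h at 37 C; the reporter was read with B/G FRET substrate (2 h RT), and viability then via CellTiter-Glo ATP luminescence.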

The nature of assay [13]: p53 small molecule agonists, cell-based qHTS assay (AID 1963582; active means well fitted activation curve with a large enough effect in the signal ratio in the repeat runs, not every such curve was filed as active; the % refers to the signal ratio). An outline of the steps: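 In this cell-based concentration-response screen, a p53 response element drives beta-lactamase; cells received DMSO-borne compounds after 5 h culture and were incubated a further 16 h before FRET substrate development.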
The target of assay [14] is 5-hydroxytryptamine receptor 2A (Homo sapiens) (UniProt P28223). Put plainly: 5-hydroxytryptamine receptor 2A (HTR2A) small molecule antagonists, cell-based qHTS assay (AID 1963586). Further: nearly all actives have a fitted effect of over 45% in size. The essentials: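 Antagonist-mode intracellular calcium assay: DOI (4 nM) added after 5 min compound pre-incubation at room temperature to dye-loaded HTR2A-CHO cells. Fluorescence followed for 3 min, sampled every second.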

A short description of assay [15]: cAMP Responsive Elements (CRE) small molecule agonists, cell-based qHTS assay (AID 1963590). The essentials:
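A CRE-responsive beta-lactamase reporter in HEK 293T cells was used. Treatment ran 3 h at 37 C; detection used LiveBLAzer B/G FRET substrate for 2 h at room temperature.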

Assay [16] in a line: cAMP Responsive Elements (CRE) small molecule antagonists, cell-based qHTS assay (AID 1963591; active means well fitted inhibition curve with a large enough effect in the signal ratio in the repeat runs, not every such curve was filed as active; the % refers to the signal ratio). The essentials: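 HEK293T cells carrying a CRE-driven beta-lactamase reporter receive compound and NKH477 (0.25 uM final) for 3 h. Fluorescence from LiveBLAzer B/G FRET substrate is read after 2 h at room temperature.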
Assay [17] deals with Beta-2 adrenergic receptor (Homo sapiens) (UniProt P07550). The assay is described as follows: Adrenergic beta2 receptor (ADRB2) small molecule antagonists, cell-based qHTS assay (AID 1963592). Further: series mostly up to about 92 µM; nearly all actives have a fitted effect of over 50% in size. An outline of the steps:
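Cells (CHO, stable ADRB2 overexpression) incubated 18-20hr at 37C; compounds added from DMSO; agonist mix (1nM isoproterenol, 100uM IBMX, 25uM Ro-20-1724) added; 0.5hr RT; d2-cAMP and anti-cAMP-cryptate added; 1hr RT; 665/615 nm read.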

For assay [18], the target named is D(2) dopamine receptor (Homo sapiens) (UniProt P14416). Put plainly: Dopamine D2 receptor (DRD2) small molecule agonists, cell-based qHTS assay (AID 1963594). Further: nearly all actives have a fitted effect of over 35% in size. The essentials: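 HEK293 cells stably expressing human DRD2, pre-treated with PDE inhibitor Ro20-1724 (0.1 mM final) and compound 10 min at room temperature, then stimulated with NKH477 (200nM […]) for 30 min. cAMP read by HTRF (665/620 nm).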

The target is the same in assay [19]. The assay is described as follows: Dopamine D2 receptor (DRD2) small molecule antagonists, cell-based qHTS assay (AID 1963595; active means well fitted inhibition curve with a large enough effect in the signal ratio in the repeat runs, with a control signal flat; the % refers to the signal ratio). An outline of the steps:
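Stable D2 receptor HEK293 line, 24 h after seeding. Compound preincubated 10 min, then quinpirole (12 nM) with forskolin analogue NKH477 (200 nM), 30 min, room temperature. Detection by time-resolved FRET of cAMP.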

Inconclusive results are not listed. Calls of active or inactive are those of the source. Unless noted, the call rests on the fitted dose curve.

Chain of 5-hydroxytryptamine receptor 2A (Homo sapiens) (P28223 whole entry, looked up): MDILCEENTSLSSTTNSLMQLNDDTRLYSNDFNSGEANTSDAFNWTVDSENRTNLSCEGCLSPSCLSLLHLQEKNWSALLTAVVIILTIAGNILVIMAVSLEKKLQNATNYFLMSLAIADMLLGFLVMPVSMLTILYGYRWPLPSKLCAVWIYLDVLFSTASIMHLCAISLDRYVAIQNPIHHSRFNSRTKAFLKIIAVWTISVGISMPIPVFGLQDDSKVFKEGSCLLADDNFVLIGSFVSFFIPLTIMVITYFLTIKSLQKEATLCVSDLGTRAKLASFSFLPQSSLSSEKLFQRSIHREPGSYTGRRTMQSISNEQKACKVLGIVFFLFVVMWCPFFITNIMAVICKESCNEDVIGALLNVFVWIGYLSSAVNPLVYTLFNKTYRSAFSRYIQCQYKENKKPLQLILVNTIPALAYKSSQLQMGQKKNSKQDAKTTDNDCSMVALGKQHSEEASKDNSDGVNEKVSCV
Chain of KiSS-1 receptor (Homo sapiens) (Q969F8 whole entry, looked up): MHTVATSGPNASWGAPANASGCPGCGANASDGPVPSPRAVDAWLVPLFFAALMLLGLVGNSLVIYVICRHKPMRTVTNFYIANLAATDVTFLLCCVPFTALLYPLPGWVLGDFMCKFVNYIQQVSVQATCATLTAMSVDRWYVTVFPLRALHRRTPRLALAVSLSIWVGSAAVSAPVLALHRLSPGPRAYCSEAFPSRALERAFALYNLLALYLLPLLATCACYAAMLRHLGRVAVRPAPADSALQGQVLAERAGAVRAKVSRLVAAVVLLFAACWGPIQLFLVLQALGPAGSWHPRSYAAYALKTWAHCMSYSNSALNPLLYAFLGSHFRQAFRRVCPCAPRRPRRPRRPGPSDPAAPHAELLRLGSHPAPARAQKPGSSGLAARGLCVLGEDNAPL
Chain of Beta-2 adrenergic receptor (Homo sapiens) (P07550 whole entry, looked up): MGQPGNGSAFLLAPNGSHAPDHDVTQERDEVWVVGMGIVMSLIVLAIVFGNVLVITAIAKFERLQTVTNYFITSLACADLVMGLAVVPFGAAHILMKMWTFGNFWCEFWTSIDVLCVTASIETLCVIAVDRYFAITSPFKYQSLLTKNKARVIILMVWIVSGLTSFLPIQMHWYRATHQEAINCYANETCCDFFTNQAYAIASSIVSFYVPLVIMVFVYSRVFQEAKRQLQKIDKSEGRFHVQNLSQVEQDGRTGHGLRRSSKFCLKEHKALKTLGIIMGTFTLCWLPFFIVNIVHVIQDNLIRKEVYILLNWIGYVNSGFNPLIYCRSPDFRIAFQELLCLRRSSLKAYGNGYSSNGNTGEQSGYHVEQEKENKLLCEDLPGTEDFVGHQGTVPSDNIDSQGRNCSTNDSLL
Chain of D(2) dopamine receptor (Homo sapiens) (P14416 whole entry, looked up): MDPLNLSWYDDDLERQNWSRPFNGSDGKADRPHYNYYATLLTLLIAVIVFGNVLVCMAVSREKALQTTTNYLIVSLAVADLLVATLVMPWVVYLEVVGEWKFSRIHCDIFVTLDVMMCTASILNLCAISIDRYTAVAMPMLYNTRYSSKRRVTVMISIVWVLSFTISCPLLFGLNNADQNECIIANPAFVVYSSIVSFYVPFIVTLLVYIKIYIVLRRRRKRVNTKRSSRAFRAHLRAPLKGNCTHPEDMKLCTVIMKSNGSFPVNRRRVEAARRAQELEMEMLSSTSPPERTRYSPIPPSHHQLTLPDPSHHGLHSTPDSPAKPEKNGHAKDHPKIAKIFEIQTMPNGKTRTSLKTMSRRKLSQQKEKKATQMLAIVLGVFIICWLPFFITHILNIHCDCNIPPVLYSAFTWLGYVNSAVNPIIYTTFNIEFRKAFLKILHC
Chain of Gonadotropin-releasing hormone receptor (Homo sapiens) (P30968 whole entry, looked up): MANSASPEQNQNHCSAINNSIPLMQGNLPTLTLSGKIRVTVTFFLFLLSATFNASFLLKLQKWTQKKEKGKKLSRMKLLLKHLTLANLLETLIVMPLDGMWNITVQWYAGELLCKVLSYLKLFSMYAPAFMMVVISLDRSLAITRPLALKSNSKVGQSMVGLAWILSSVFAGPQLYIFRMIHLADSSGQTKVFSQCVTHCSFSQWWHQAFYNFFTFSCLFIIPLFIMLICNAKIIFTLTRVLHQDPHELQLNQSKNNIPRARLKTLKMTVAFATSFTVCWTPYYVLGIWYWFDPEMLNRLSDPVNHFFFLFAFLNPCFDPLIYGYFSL
Chain of Muscarinic acetylcholine receptor M1 (Homo sapiens) (P11229 whole entry, looked up): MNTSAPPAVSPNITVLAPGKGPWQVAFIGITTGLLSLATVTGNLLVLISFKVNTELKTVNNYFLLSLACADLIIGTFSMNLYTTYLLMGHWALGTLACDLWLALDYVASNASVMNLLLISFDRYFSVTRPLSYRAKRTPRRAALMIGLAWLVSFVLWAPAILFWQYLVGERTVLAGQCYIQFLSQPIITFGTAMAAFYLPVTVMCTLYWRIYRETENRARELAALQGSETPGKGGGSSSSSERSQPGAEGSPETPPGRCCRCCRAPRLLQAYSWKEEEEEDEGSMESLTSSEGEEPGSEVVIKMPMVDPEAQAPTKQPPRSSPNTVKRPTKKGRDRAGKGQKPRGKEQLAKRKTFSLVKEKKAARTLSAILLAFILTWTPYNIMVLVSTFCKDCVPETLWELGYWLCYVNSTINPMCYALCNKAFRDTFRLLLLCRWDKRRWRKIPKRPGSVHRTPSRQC

For the compound `CC(C)Oc1cccc(NC(=O)c2ccccc2C(F)(F)F)c1`, the Potency entry in assay [1], in [2], in assay [3], in [4], in assay [5] and in [6] was “inactive” throughout. Also, the Potency entry in [7] and in assay [9] was “inactive” each time. In addition, the Potency in [8] was 11.9 nM (active).

As for `Cc1cc(=O)[nH]o1`, the Potency entry in assay [1], in [2], in assay [3], in [4], in assay [10] and in assay [6] was “inactive” each time. In addition, the Potency entry in [11], in assay [12], in [13], in assay [14], in [7] and in assay [8] was “inactive” throughout. For the same compound, the Potency entry in assay [9], in assay [15], in assay [16], in assay [17], in [18] and in [19] was “inactive” in each case.

For `Cc1nc(N(C)C)nc(OC(=O)N(C)C)c1C`, the Potency entry in assay [1], in assay [2], in assay [3], in assay [4], in assay [12] and in assay [14] was “inactive” in each case. The Potency entry in assay [7], in assay [8], in assay [9], in [15], in [16] and in assay [17] was “inactive” each time. Besides, the Potency entry in [19] was “inactive”.

In the case of `CCOP(=S)(Oc1cnc(C(C)(C)C)nc1)OC(C)C` (stereo not drawn), the Potency entry in assay [1], in assay [2], in assay [3], in [4], in assay [6] and in assay [11] was “inactive” throughout. The Potency entry in assay [12], in assay [7], in assay [8], in assay [9], in assay [17] and in assay [18] was “inactive” in each case. In assay [19], the Potency entry is “inactive”.

`CCC(=O)c1ccc(Cl)cc1`: the Potency result in assay [1], in assay [2], in assay [3], in [4], in [6] and in [12] was “inactive” throughout. In addition, the Potency result in assay [14], in assay [7], in [8], in assay [9], in assay [15] and in assay [16] was “inactive” in each case. Further, the Potency entry in assay [17] and in assay [18] was “inactive” throughout.

Turning to `O=c1oc2ccccc2c(O)c1C1CCCc2ccccc21` (stereo not drawn), the Potency result in assay [1], in assay [2], in assay [3], in assay [10], in assay [5] and in [11] was “inactive” each time. Further, the Potency result in [12], in assay [13], in assay [7], in assay [8], in assay [9] and in [15] was “inactive” throughout. The Potency result in assay [16], in assay [18] and in [19] was “inactive” in each case.

For `O=[N+]([O-])c1cccc(CCl)c1`, the Potency result in assay [1], in assay [2], in assay [3], in assay [4], in [6] and in [11] was “inactive” each time. The Potency entry in [12], in [14], in assay [7], in assay [8], in [9] and in [15] was “inactive” in each case. In addition, the Potency result in assay [16], in assay [17], in assay [18] and in assay [19] was “inactive” throughout.
